# From ChEMBL document CHEMBL2218924, “A broad activity screen in support of a chemogenomic map for kinase signalling research and drug discovery” (Biochem J, 2013)
# How the values were obtained:
# [1] = target: T1, Casein kinase II (Homo sapiens) (UniProt P67870+P68400+P19784); settings: at 1 µM
# [2] = target: T1, Casein kinase II (Homo sapiens); settings: at 10 µM
# [3] = target: Casein kinase II subunit alpha' (Homo sapiens) (UniProt P19784); settings: at 1 µM
# [4] = target: Casein kinase II subunit alpha' (Homo sapiens) (UniProt P19784); settings: at 10 µM
# [5] = target: Dual specificity protein kinase CLK2 (Homo sapiens) (UniProt P49760); settings: at 1 µM
# [6] = target: Dual specificity protein kinase CLK2 (Homo sapiens) (UniProt P49760); settings: at 10 µM
# [7] = target: Dual specificity protein kinase CLK3 (Homo sapiens) (UniProt P49761); settings: at 1 µM
# [8] = target: Dual specificity protein kinase CLK3 (Homo sapiens) (UniProt P49761); settings: at 10 µM
# [9] = target: Tyrosine-protein kinase CSK (Homo sapiens) (UniProt P41240); settings: at 1 µM
# [10] = target: Tyrosine-protein kinase CSK (Homo sapiens) (UniProt P41240); settings: at 10 µM
# Dual specificity protein kinase CLK2 (Homo sapiens), sequence (P49760 whole entry, looked up): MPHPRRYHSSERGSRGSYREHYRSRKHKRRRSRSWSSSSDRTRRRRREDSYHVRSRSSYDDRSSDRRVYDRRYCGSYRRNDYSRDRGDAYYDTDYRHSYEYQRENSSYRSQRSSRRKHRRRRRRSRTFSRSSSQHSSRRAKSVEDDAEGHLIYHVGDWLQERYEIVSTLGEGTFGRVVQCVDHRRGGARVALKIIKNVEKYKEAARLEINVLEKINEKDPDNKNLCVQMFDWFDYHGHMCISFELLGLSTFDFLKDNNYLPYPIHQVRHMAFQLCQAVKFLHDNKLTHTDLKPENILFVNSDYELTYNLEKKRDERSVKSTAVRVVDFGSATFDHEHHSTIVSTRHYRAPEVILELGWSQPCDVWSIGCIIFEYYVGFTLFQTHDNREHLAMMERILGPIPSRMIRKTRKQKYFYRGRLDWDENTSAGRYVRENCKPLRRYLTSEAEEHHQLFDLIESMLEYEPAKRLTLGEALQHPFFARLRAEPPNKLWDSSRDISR
# Tyrosine-protein kinase CSK (Homo sapiens), sequence (P41240 2-450 limits assumed): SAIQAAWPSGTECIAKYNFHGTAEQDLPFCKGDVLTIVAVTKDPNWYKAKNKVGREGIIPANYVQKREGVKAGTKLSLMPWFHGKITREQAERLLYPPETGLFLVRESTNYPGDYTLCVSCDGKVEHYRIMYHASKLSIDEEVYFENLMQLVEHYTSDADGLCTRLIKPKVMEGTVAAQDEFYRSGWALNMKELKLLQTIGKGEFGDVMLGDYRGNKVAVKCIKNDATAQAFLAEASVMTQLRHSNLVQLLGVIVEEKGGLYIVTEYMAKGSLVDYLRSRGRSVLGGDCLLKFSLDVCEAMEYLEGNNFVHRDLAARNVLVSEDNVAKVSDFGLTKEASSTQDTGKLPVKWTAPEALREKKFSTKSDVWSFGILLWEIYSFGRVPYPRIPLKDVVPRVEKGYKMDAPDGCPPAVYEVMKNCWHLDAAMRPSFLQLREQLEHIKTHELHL
# Dual specificity protein kinase CLK3 (Homo sapiens), sequence (P49761 whole entry, looked up): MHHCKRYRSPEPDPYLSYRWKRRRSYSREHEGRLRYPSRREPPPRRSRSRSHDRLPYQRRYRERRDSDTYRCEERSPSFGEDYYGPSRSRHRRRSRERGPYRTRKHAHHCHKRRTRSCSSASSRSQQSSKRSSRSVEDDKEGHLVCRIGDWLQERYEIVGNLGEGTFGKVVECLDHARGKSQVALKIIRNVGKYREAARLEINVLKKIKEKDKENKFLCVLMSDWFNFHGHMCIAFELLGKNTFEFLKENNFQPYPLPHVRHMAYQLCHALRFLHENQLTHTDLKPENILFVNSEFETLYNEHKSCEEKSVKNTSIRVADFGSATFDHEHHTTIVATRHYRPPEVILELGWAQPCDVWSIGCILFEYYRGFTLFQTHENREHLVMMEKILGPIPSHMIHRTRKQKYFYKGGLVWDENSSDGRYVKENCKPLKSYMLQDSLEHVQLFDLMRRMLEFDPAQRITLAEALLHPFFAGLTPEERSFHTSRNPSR
# T1 sequence (P19784 whole entry, looked up): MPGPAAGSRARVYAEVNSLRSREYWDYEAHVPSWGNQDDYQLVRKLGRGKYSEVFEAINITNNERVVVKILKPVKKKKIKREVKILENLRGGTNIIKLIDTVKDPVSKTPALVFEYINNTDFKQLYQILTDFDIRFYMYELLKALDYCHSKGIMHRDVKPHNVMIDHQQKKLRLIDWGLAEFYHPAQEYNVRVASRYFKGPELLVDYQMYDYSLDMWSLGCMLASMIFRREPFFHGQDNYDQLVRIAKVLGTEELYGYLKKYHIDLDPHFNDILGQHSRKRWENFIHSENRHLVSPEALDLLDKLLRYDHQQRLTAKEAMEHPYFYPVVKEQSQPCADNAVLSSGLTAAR
# T1 sequence (P67870 whole entry, looked up): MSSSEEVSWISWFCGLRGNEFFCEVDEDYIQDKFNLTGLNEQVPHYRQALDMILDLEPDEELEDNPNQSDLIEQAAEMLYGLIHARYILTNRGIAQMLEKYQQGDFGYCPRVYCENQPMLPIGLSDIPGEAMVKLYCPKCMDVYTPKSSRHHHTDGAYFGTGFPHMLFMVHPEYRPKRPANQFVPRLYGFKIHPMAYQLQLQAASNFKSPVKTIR
# T1 sequence (P68400 whole entry, looked up): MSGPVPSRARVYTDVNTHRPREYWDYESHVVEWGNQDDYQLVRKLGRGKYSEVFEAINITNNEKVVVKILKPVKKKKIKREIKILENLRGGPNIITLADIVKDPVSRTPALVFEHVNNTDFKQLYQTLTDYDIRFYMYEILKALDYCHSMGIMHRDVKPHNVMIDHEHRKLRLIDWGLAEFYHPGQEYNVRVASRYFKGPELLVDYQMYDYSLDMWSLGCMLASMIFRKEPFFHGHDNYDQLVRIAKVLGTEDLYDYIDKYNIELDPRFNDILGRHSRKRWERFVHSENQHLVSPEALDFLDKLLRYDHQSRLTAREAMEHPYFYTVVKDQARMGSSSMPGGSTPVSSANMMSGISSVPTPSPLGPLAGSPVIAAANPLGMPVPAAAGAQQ
# Casein kinase II subunit alpha' (Homo sapiens), sequence (P19784 whole entry, looked up): as the sequence (P19784 whole entry, looked up) above
Compound,residual activity [1],residual activity [2],residual activity [3],residual activity [4],residual activity [5],residual activity [6],residual activity [7],residual activity [8],residual activity [9],residual activity [10]
CCC(=O)Nc1ccc2ncnc(Nc3cccc(Br)c3)c2c1,107%,101%,125%,90%,125%,105%,76%,142%,104%,93%
Cn1cc(/C=C2\C(=O)Nc3ccc(S(N)(=O)=O)cc32)c2ccccc21,79%,111%,124%,80%,35%,14%,45%,-3%,114%,92%
Nc1ccc2ncnc(NCCc3ccc(Oc4ccccc4)cc3)c2c1,100%,101%,109%,100%,87%,69%,94%,92%,118%,91%
Oc1c2ccccc2c2c3c(cccc13)N=N2,60%,19%,59%,18%,36%,21%,72%,34%,105%,93%
CC(C)n1cnc2/c(=N/c3cccc(Cl)c3)nc(NCCO)[nH]c21,89%,86%,108%,103%,19%,6%,55%,12%,101%,88%
COc1cc2ncnc(Nc3ccc(O)c(Br)c3)c2cc1OC,58%,44%,97%,38%,80%,30%,82%,118%,90%,76%
NC(=O)c1ccc2[nH]c(-c3ccc(Oc4ccc(Cl)cc4)cc3)nc2c1,100%,92%,92%,102%,101%,104%,89%,82%,105%,102%
CCOc1cc2ncnc(Nc3cccc(Br)c3)c2cc1OCC,89%,104%,113%,95%,102%,68%,92%,59%,95%,66%
Oc1ccc(Nc2nc(-c3ccc(Cl)cc3)cs2)cc1,101%,97%,100%,99%,118%,101%,92%,75%,98%,113%
Ic1cccc(CSc2nnc(-c3ccncc3)o2)c1,87%,87%,101%,97%,12%,13%,65%,45%,104%,94%
Cn1nc2c3c(cccc31)C(=O)c1ccccc1-2,87%,59%,99%,65%,86%,83%,76%,66%,101%,90%
O=C(Nc1cccc(Nc2nccc(Nc3cccc(C(F)(F)F)c3)n2)c1)C1CC1,75%,109%,108%,72%,71%,82%,76%,9%,115%,100%
COc1ccc(OC)c2c(=S)c3ccccc3[nH]c12,103%,79%,81%,97%,99%,74%,90%,81%,109%,105%
Cc1nc2cc3nc(-c4cccs4)cnc3cc2n1C,102%,104%,130%,92%,114%,63%,99%,53%,110%,109%
Cc1ccc(S(=O)(=O)/C=C/C#N)cc1,116%,98%,114%,103%,110%,112%,96%,96%,116%,105%
O=C1Nc2cc(Br)ccc2/C1=C1/Nc2ccccc2/C1=N\O,94%,86%,94%,57%,92%,74%,79%,54%,94%,89%

Compound,residual activity [1],residual activity [2],residual activity [3],residual activity [4],residual activity [5],residual activity [6],residual activity [7],residual activity [8],residual activity [9],residual activity [10]
O=C(Nc1cccc(Nc2cc(Nc3cccc(C(F)(F)F)c3)ncn2)c1)C1CC1,107%,104%,114%,103%,99%,101%,89%,32%,114%,96%
O=c1c2ccccc2[nH]c(=S)n1CCN1CCC(=C(c2ccc(F)cc2)c2ccc(F)cc2)CC1,89%,116%,125%,93%,115%,94%,90%,64%,120%,98%
O=C1NC(=O)/C(=C\c2ccc3nccnc3c2)S1,-13%,-12%,-12%,-5%,43%,6%,19%,-1%,102%,99%
CC(=O)O/N=C1\C(=C2\C(=O)Nc3cc(Br)ccc32)Nc2ccccc21,96%,90%,102%,89%,102%,65%,82%,76%,104%,86%
O=c1cc(-c2cccc3c2Sc2ccccc2S3)oc(N2CCOCC2)c1,106%,109%,107%,104%,104%,92%,100%,87%,103%,99%
O=[N+]([O-])c1ccc(-c2nc(-c3ccc(F)cc3)c(-c3ccncc3)[nH]2)cc1,100%,108%,114%,114%,122%,107%,89%,87%,108%,105%
O=C1Nc2ccccc2/C1=C1/Nc2ccccc2/C1=N\OCCC(O)CO (configuration not stated),73%,22%,46%,3%,2%,4%,58%,25%,,
CC[n+]1c(/C=C/N(C)c2ccccc2)n(-c2ccccc2)c2ccc(-c3nc4ccccc4s3)cc21,109%,105%,134%,90%,109%,108%,91%,58%,103%,95%
Cc1cc(Nc2nc(-c3ccccc3)nc3ccccc23)n[nH]1,43%,-2%,21%,-2%,10%,8%,53%,15%,102%,
CC(C)n1cnc2c(NCc3ccccc3)nc(NCCCO)nc21,102%,94%,110%,108%,53%,14%,88%,67%,104%,100%
O=C1c2ccccc2-[n+]2ccc3c([nH]c4ccccc43)c21,87%,71%,104%,85%,114%,103%,79%,72%,86%,88%
COc1ccc(C(=O)Nc2sc3c(c2C(N)=O)CCCC3)cc1OC,95%,115%,126%,91%,90%,82%,50%,52%,101%,99%
O=C1NC(=O)/C(=C/c2ccc3c(c2)OC(F)(F)O3)S1,32%,2%,52%,0%,116%,75%,91%,94%,121%,117%
Oc1ccc(-c2nc(-c3ccc(F)cc3)c(-c3ccncc3)[nH]2)cc1,107%,107%,122%,97%,123%,104%,94%,90%,126%,104%
Oc1n[nH]c2nnc(-c3c(-c4ccccc4)nn4ccccc34)cc12,92%,82%,110%,91%,114%,118%,85%,96%,93%,84%
